Screening results as filed in PubChem BioAssay.
Most compounds without a hit are left out; they make up all but 2.4% or so of the library.
Apoferritin bind: qHTS Assay for Identification of Novel General Anesthetics | apoferritin/1-aminoanthracene competitive binding, fluorescence | hit rate 0.074% among 350,000 | Ferritin light chain (Equus caballus), P02791 | Potency, µM (top dose mostly 77.5 µM), without a hit: at the top dose activity change, negative = displacement, hits mostly inhibitors | AID 485281, 2010; note: % is set by controls: 0 for no effect and ±100 for the full control effect; nearly all actives have a fitted effect of over 20% in size
Target sequence (P02791 2-175 limits assumed): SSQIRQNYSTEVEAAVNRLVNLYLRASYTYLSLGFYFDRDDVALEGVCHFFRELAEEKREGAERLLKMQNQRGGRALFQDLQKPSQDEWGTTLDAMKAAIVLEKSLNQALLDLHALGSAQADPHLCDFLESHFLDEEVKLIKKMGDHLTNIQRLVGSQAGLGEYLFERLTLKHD
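Apoferritin-based anesthetic binding model; compound displacement of fluorescent 1-AMA measured as endpoint fluorescence after 10 minutes at room temperature, scaled to free-ligand and complex controls.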
HepG2 tox: qHTS for Inhibitors of TGF-b: Cytotox Counterscreen. HepG2 CAGA-GFP viability, ATP luminescence, 18 h. Potency, µM (doses to about 46.1 µM), without a hit: top-dose activity change, negative = cytotoxicity, actives largely listed as cytotoxic. hit rate 0.76% among 410,000. AID 588856, 2011
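HepG2 CAGA-GFP cells (1000/well, DMEM with 1% FBS) received compound, then TGF-beta at 500 pg/mL final, and were incubated 18 hours at 37 degrees C. Viability was read by CellTiter-Glo luminescence. Media-only wells were set as complete cell-killing and DMSO as no toxicity.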
ATXN2 expr inh: Primary qHTS for Inhibitors of ATXN expression; AID 1745845, 2022; Potency, µM (doses to about 57 µM), for the others: top-dose activity change, negative = inhibition, usual class: inhibitors; HEK-293 ATXN2-luciferase reporter, luminescence, 24 h; hit rate 0.72% among 360,000; note: % is set by controls: 0 for no effect and ±100 for the full control effect; nearly all actives have a fitted effect of over 55% in size
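ATXN2-luciferase reporter cells (luciferase flanked by upstream and downstream ATXN2 gene portions) were treated 24 h at 37 °C with compounds at up to 57 uM. SteadyGlo luminescence gave expression; GF-AFC fluorescence gave viability.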
TGFb SMAD3 inh: qHTS for Inhibitors of TGF-b. HepG2 CAGA-GFP TGF-b/SMAD3 reporter, GFP fluorescence, 18 h; TGF-beta stimulated, 500 pg/mL final. Potency, µM (doses to about 46.1 µM), for inactives: at the highest dose activity, negative = inhibition, usual class: inhibitors. hit rate 1.2% among 410,000. AID 588855, 2011; note: % is set by controls: 0 for no effect and ±100 for the full control effect; nearly all actives have a fitted effect of over 65% in size
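Read-out: total well GFP (ex488/em500-530) summed from mean per-cell fluorescence. Cells: HEPG2 CAGA-GFP, 1% FBS DMEM, 18 h at 37 degrees C with 500 pg/mL final TGF-beta. Unstimulated wells served as the full-inhibition control; stimulated DMSO wells = 0%.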
S2 tox: Viability Counterscreen for Primary qHTS for Inhibitors of ATXN expression; Potency, µM (highest dose often 56.7 µM), usual class: cytotoxic; S2 cells (HEK-293 line with an ATXN2-luciferase reporter) viability, CellTiter-Fluor protease fluorescence, 24 h; hit rate 0.49% among 400,000; note: nearly all actives have a fitted effect of over 40% in size
* marks the source's active call; other numbers are inactive results; i = inactive; ? = inconclusive; . = no result shown; [ ] = another dose, or the depositor's remark. Calls come from the whole dose curve; as a rule, active = well fitted curve in the direction sought with a large enough effect; inconclusive = small, poorly fitted or top-dose-only effect, or another doubt; inactive = no such curve, though single readings can be large; an effect the other way counts as inactive or inconclusive. Potency is the fitted concentration of half-maximal effect.

SMILES	Apoferritin bind	HepG2 tox	ATXN2 expr inh	TGFb SMAD3 inh	S2 tox
CNC(=O)c1cc(Oc2ccc(NC(=O)Nc3cc(C(C)(C)C)nn3-c3ccc4ncccc4c3)c(F)c2)ccn1	.	.	1.4µM*	.	.
COc1ccc(CNS(=O)(=O)CCNCc2ccccc2OC)cc1	.	-18%	-5%	-11%	i
COc1ccc(Nc2nc(N3CCCCC3)c3ccccc3n2)cc1	-14%	-62%	?	?	?
CCOc1ccc(-c2cn3c(n2)sc2cc(C(=O)NCCCN4CCCCCC4)ccc23)cc1	1%	11µM*	?	?	.
CCOc1cc(C2C(C#N)=C(N)OC(C)=C2C(C)=O)c(Br)c(Br)c1OC(C)C (stereo not given)	-16%	-58%	1%	16µM*	i
Cc1cc(Br)cn2c(Cc3ccccc3)c(-c3cccc(Br)c3)nc12	.	-24%	11%	-10%	i
COc1ccc(-c2ccc(C(C)=O)cc2)cc1C1C2C=CCCC2(C)C(=O)N1Cc1ccccc1 (stereo not given)	-15%	-3%	.	-33%	.
Nc1nc(=S)[nH]c2n[nH]nc12	.	1%	.	12%	.
Cn1c(=O)c(N=O)c(N)n(Cc2ccccc2)c1=S	.	-21%	-26%	?	i
CCOC(=O)c1c(-c2ccc(OC)cc2)csc1/N=C/C1C(=O)CCCC1=O	?	16µM*	-15%	37%	i
O=c1c2oc3ccccc3c2n(Cc2ccccc2F)c(=O)n1Cc1ccccc1	-7%	-28%	5%	-5%	i
Cc1[nH]n2c(=O)cc(C(C)(C)C)nc2c1-c1ccccc1	-2%	-36%	18µM*	-2%	i
CC(C)N(C(=O)[C@H]1C[C@H](CC(=O)NCc2cccc(C(F)(F)F)c2)C(=O)N2CCc3c([nH]c4cc(CCC(=O)N(C)C)ccc34)[C@]12C)C(C)C	.	-22%	?	?	16µM*
CC(C)(C)c1ccc(/C=C(\c2nc3ccccc3[nH]2)S(=O)(=O)c2ccccc2)cc1	.	-51%	16µM*	16µM*	20µM*
CC(=O)Nc1cccc(C(=O)/C=C/c2ccc(F)cc2)c1	-8%	13µM*	?	?	?
C=C1C(=O)c2sccc2C(c2ccc(OC)c(OC)c2)C1COC(C)=O (stereo not given)	.	4.5µM*	?	0.71µM*	.
CCn1c2ccccc2c2cc(/C=C3/C=Cc4ccccc43)ccc21	.	-18%	.	7%	.
COCC1CCCN(Cc2ccc3c(c2)CN(C(=O)c2ccc(OC)nc2OC)CCO3)C1 (stereo not given)	.	.	.	.	i
Cc1cc(N2CCN(C)CC2)nc2ccc(NC(=O)Nc3ccccc3)cc12	49%	13µM*	-19%	?	.
CC(=O)Nc1ccc(C2=NNC(=Nc3cccc(S(=O)(=O)N(C)C)c3)SC2)cc1	-19%	-23%	.	10µM*	?
CCN(CC)CCNC(=O)c1ccc2c(c1)sc1nc(-c3ccc(F)cc3)cn12	-12%	16µM*	.	11µM*	.
O=c1[nH]c(=O)n([C@H]2CCCO2)cc1F	.	.	7%	.	i
CS[C@@H]1SC[C@H]2C(=O)N(C)C(C(C)C)C(=O)OC[C@@H](NC(=O)c3cnc4ccccc4n3)C(=O)N[C@@H](C)C(=O)N(C)[C@H]1C(=O)N(C)C(C(C)C)C(=O)OC[C@@H](NC(=O)c1cnc3ccccc3n1)C(=O)N[C@@H](C)C(=O)N2C (stereo not given in full)	-3%	.	.	.	.
Nc1ncnc(Sc2ncccn2)c1[N+](=O)[O-]	-7%	11µM*	?	10µM*	24µM*
O=C(C[C@H]1C/C=C\CC[C@H](Cc2ccc(F)cc2)C(=O)O[C@@H](c2ccccc2)CNC1=O)N[C@H](CO)Cc1ccccc1	.	-66%	0%	?	?
SMILES	Apoferritin bind	HepG2 tox	ATXN2 expr inh	TGFb SMAD3 inh	S2 tox
O=c1onc(-c2ccccc2)n1Cc1ccc([N+](=O)[O-])cc1	.	1%	.	6%	i
O=C(NCCCN1CCN(c2cccc(Cl)c2)CC1)Nc1ccccc1C(F)(F)F	-18%	-62%	-17%	?	i
CN1CCN(C2=Cc3ccc(Cl)cc3Sc3ccc(F)cc32)CC1	-2%	-89%	?	?	i
CC(=O)NC(c1cccc([N+](=O)[O-])c1)c1ccc2cccnc2c1O (stereo not given)	-8%	-20%	3.2µM*	?	?
Nc1cc2c(cc1Br)[nH]c(=O)c1ccccc12	.	-98%	0%	10µM*	?
CC(=O)Nc1sc2c(c1-c1nc3ccccc3s1)CN(C(C)C)CC2	.	4%	3.5µM*	34%	i
CCN(CC)S(=O)(=O)c1cc([N+](=O)[O-])ccc1NNC(=O)Nc1ccc(Cl)c(Cl)c1	?	-3%	?	7.1µM*	.
Cc1c(C(=O)N(C)Cc2ccccc2)sc2nc(-c3ccc(F)cc3)cn12	35%	-61%	.	13µM*	.
C#CCn1c(=NC(=O)c2ccc(S(=O)(=O)N3CCc4ccccc4C3)cc2)sc2cc(S(N)(=O)=O)ccc21	-18%	2.8µM*	?	-8%	18µM*
CCOC(=O)N1CCc2c(sc(NCc3cc(OC)ccc3OC)c2C(=O)Nc2cc(OC)ccc2OC)C1	-14%	-16%	-6%	-3%	i
COc1ccc(/C=N/NC(=O)CCSc2nc3ccccc3s2)cc1OC	-2%	3%	-13%	0%	i
Cc1cc(SCC(=O)N/N=C/c2ccc(O)cc2O)c(C)cc1Br	?	-21%	18µM*	0%	i
O=C(NCC(c1ccco1)N1CCCC1)c1cccc(S(=O)(=O)N2CCc3ccccc32)c1 (stereo not given)	.	-6%	.	-11%	i
COc1ccccc1C(=O)NCCC(=O)NCCC12CC3CC(CC(C3)C1)C2	-2%	-28%	-5%	10%	i
C=CCC[C@H](Cc1ccc(F)cc1)C(=O)OC[C@@H](C)NC(=O)[C@H](CC=C)CC(=O)N(CCO)Cc1ccccc1	.	-10%	?	?	?
Cc1ccc2c(c1)COc1c3ccc(C(=O)O)cc3nn1-2	3%	-27%	7.9µM*	6%	i
Cc1ccc(-c2cc(C(=O)N/N=C/c3ccccc3O)n[nH]2)o1	-2%	-49%	20µM*	?	?
